Sampled rows, rich in hits. Any-hit rate of the full collection: about 11%.
G9a block – qHTS Assay for Inhibitors of Histone Lysine Methyltransferase G9a. Histone-lysine N-methyltransferase EHMT2 (Homo sapiens), Q96KQ7. G9a H3K9 monomethylation, AlphaScreen, 2 h. AID 504332, 2011. Potency, µM (series often up to 102 µM), for inactives: top-dose activity, negative = inhibition, most hits filed as inhibitors. actives 8.8% (n = 350,000); note: % is set by controls: 0 for no effect and ±100 for the full control effect; nearly all actives have a fitted effect of over 75% in size
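AlphaScreen detection with an anti-monomethyl H3K9 antibody quantified product after a 2 h room-temperature reaction containing 500 nM biotinylated H3K9 peptide, 20 µM SAM and 20 nM enzyme, which had been preincubated 15 min with compound.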
HP1b binding inh – HTS for Inhibitors of HP1-beta Chromodomain Interactions with Methylated Histone Tails. Chromobox protein homolog 1 (Homo sapiens), P83916. AlphaScreen HP1-beta / biotin-H3K9me3 peptide binding. Potency, µM (doses to about 114 µM), without a hit: top-dose activity change, negative = inhibition, most hits filed as inhibitors. actives 0.56% (n = 390,000); note: nearly all actives have a fitted effect of over 70% in size
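Compound inhibition of the preformed complex between 50 nM HP1-beta and 50 nM biotinylated H3K9me3 peptide was read by AlphaScreen. Buffer was PBS pH 7.4 with 0.01% Tween-20. Incubations ran 30 min at room temperature, with 10 ug/mL donor/acceptor beads.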
BAZ2B inh – qHTS Assay for Inhibitors of BAZ2B | AlphaScreen BAZ2B-H3K14Ac peptide displacement | Potency, µM (highest dose often 114 µM), without a hit: top-dose activity change, negative = inhibition, actives largely listed as inhibitors | actives 4.4% (n = 360,000) | AID 504333, 2011; note: % is set by controls: 0 for no effect and ±100 for the full control effect; nearly all actives have a fitted effect of over 60% in size
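Compounds, titrated to a top concentration of 110 uM, were incubated 30 min at room temperature with preformed BAZ2B/acetyl-K14 H3 peptide complex (50 nM each). Proximity signal was measured by AlphaScreen after 20 min with beads.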
L3MBTL1 block – qHTS Assay for the Inhibitors of L3MBTL1; Potency, µM (titrated, usually from 57.1 µM), without a hit: at the highest dose activity, negative = inhibition, actives largely listed as inhibitors; actives 0.66% (n = 230,000); Lethal(3)malignant brain tumor-like protein 1 (Homo sapiens), Q9Y468; AlphaScreen L3MBTL1–H3K9me1 peptide binding; note: % is set by controls: 0 for no effect and ±100 for the full control effect; nearly all actives have a fitted effect of over 60% in size
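L3MBTL1 50 nM + b-AHA-H3(1-15)K9me1 75 nM, 30 min RT; compound added, 30 min RT; streptavidin donor/Ni-chelate acceptor beads 10 ug/mL each final, 30 min RT dark; AlphaScreen read.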
JMJD2A Tudor – qHTS Assay for Inhibitors of JMJD2A-Tudor Domain; AlphaScreen JMJD2A-Tudor / H3K4me3 peptide binding; Potency, µM (titrated, usually from 114 µM), without a hit: at the top dose activity change, negative = inhibition, hits mostly inhibitors; actives 4.4% (n = 390,000); AID 504339, 2011; note: % is set by controls: 0 for no effect and ±100 for the full control effect; nearly all actives have a fitted effect of over 50% in size
An asterisk follows results filed as active; [ ] = dose if it differs, or a comment. Calls come from the whole dose curve; as a rule, active = well fitted inhibition curve with a large enough effect; inconclusive = small, poorly fitted or top-dose-only effect; inactive = no such curve, though single readings can be large or run the other way. Potency is the fitted concentration of half-maximal effect.

`Cc1cc(C)c(NC(=O)Cn2c(=O)n(CCCCC(=O)NCc3ccccc3Cl)c(=O)c3ccccc32)c(C)c1` gave G9a block -7%[59 µM], HP1b binding inh 9%, BAZ2B inh 3% and JMJD2A Tudor -13%.
`O=C(C1CC(=O)N(c2ccc(F)cc2)C1)N1CCN(c2ccc(F)cc2)CC1` (stereo not given) gave HP1b binding inh 9%, BAZ2B inh -13% and JMJD2A Tudor -17%.
For O=C(CNCc1ccccc1Cl)Nc1cc(S(=O)(=O)N2CCOCC2)ccc1Cl the results were HP1b binding inh inconclusive, L3MBTL1 block 0% and JMJD2A Tudor 7.9µM*.
`O=C(NC(=S)Nc1ncccn1)c1ccc(F)cc1` gave G9a block 8.9µM*, HP1b binding inh -19%, BAZ2B inh inconclusive and JMJD2A Tudor -22%.
Cc1cccc(CSc2ccc3nnc(-c4cccnc4)n3n2)c1 was read as G9a block -5%[59 µM], HP1b binding inh 20%, BAZ2B inh -2%, L3MBTL1 block 4% and JMJD2A Tudor -2%.
Screening C=CCNCCOc1cccc(Br)c1 returned G9a block inconclusive, HP1b binding inh 18%, BAZ2B inh 8%, L3MBTL1 block 11% and JMJD2A Tudor -16%.
`OC(CNCCc1ccc(C(F)(F)F)cc1)COC(c1ccccc1)c1ccccc1` (stereo not given) gave G9a block inconclusive, HP1b binding inh inconclusive, BAZ2B inh 25µM* and JMJD2A Tudor 13µM*.
`Cc1cc(C(C)(C)C)ccc1OCCn1ccnc1` gave G9a block 22µM*, HP1b binding inh inconclusive, BAZ2B inh 35µM* and JMJD2A Tudor 14µM*.
`COc1ccc(Cc2n[nH]c(=S)o2)cc1` gave HP1b binding inh 26%, BAZ2B inh -4%, L3MBTL1 block 8% and JMJD2A Tudor 32µM*.
For O=C(Cc1nc2ccccc2[nH]1)c1ccc(Br)cc1 the results were G9a block 45µM*, HP1b binding inh 19%, BAZ2B inh -27%, L3MBTL1 block 0% and JMJD2A Tudor -29%.
`CC(=O)c1cccc(CN2CCC(n3nccc3NC(=O)c3ccc4c(c3)OCO4)CC2)c1` gave G9a block 55%, HP1b binding inh 15%, BAZ2B inh 1% and JMJD2A Tudor -8%.
Screening CN(C(=O)Cn1cccc1C1=NC(c2ccccc2)CO1)c1ccccc1 (stereo not given) returned G9a block -46%, HP1b binding inh 25% and JMJD2A Tudor -24%.
For CCOc1ccc(-n2c(N)c(C(=O)N3CCN(C)CC3)sc2=S)cc1 the results were G9a block 45µM*, HP1b binding inh 22%, BAZ2B inh -35%, L3MBTL1 block -11% and JMJD2A Tudor -29%.
For CC(C)(C)c1cc(C(=O)CCN2CCOCC2)cc(C(C)(C)C)c1O the results were G9a block 50µM*, HP1b binding inh 23%, BAZ2B inh 2% and JMJD2A Tudor -9%.
CN1CCN(c2ccccc2NC(=O)c2ccc(-c3ccc(Cl)cc3Cl)o2)CC1 was read as G9a block 45µM*, HP1b binding inh 4%, BAZ2B inh inconclusive and JMJD2A Tudor inconclusive.
CCCCOP(=O)(c1ccc(N(C)C)cc1)C(O)c1ccncc1 (stereo not given) was read as G9a block inconclusive, HP1b binding inh 32%, BAZ2B inh inconclusive, L3MBTL1 block 0% and JMJD2A Tudor -17%.
For O=C(NNS(=O)(=O)c1cccc(Cl)c1Cl)c1cccc(S(=O)(=O)N2CCOCC2)c1 the results were G9a block 32µM*, HP1b binding inh 8%, BAZ2B inh 3%, L3MBTL1 block 6% and JMJD2A Tudor inconclusive.
CC(=O)C1=C(O)C(=O)N(c2ccc(C(=O)O)cc2)C1c1ccccc1 (stereo not given) was read as G9a block 45µM*, HP1b binding inh 9%, BAZ2B inh inconclusive and JMJD2A Tudor 32µM*.
Screening Cn1cc(CC(=O)NCCCN2CCOCC2)c2ccccc21 returned G9a block inconclusive, HP1b binding inh 19% and JMJD2A Tudor -13%.
Screening COc1ccc(Cl)cc1NC(=O)C1CCN(C(=O)C2CC(=O)N(c3ccc(C)cc3)C2)CC1 (stereo not given) returned G9a block 11%, HP1b binding inh 14%[57 µM], BAZ2B inh 3% and JMJD2A Tudor -10%.
Nc1nc(SCC(=O)Nc2cc(-c3ccccc3)nn2-c2ccccc2)n[nH]1 was read as G9a block 16%[59 µM], HP1b binding inh 31%, BAZ2B inh 2% and JMJD2A Tudor -16%.
Screening COc1ccc(S(=O)(=O)Nc2ccccc2)cc1 returned HP1b binding inh 5% and JMJD2A Tudor -10%.
`Cc1ccc(CNC(=O)Cn2cc3c(n2)-c2c(oc(C(=O)N4CCOCC4)c2C)CC3)cc1` gave G9a block -5%[59 µM], HP1b binding inh 33%, BAZ2B inh inconclusive and JMJD2A Tudor -12%.
CCCCSCCCNC(=O)C1CCN(Cc2nc(-c3ccc(CC)cc3)oc2C)CC1 was read as G9a block -33%[59 µM], HP1b binding inh -7%, BAZ2B inh -18% and JMJD2A Tudor inconclusive.
For Clc1cccc(/C(Cc2nc3ccccc3[nH]2)=N\Nc2ccccc2)c1 the results were G9a block 6.3µM*, HP1b binding inh 0%, BAZ2B inh -36%, L3MBTL1 block -18% and JMJD2A Tudor inconclusive.
For COc1cccc(-c2noc(Cn3nc(C)c([N+](=O)[O-])c3C)n2)c1 the results were G9a block 40µM*, HP1b binding inh -12%, BAZ2B inh 0%, L3MBTL1 block -6% and JMJD2A Tudor -12%.
`O=C1/C(=C/c2ccc(Cl)cc2)SC(=S)N1CCC(=O)N1CCCCC1CCO` (stereo not given) gave G9a block -26%, HP1b binding inh -15%, BAZ2B inh inconclusive and JMJD2A Tudor inconclusive.
For N#Cc1nc(Cc2cccc3ccccc23)oc1N1CCN(c2ccccc2)CC1 the results were G9a block 22µM*, HP1b binding inh inconclusive, BAZ2B inh inconclusive and JMJD2A Tudor inconclusive.
For c1ccc(-c2nnc3sc(Cc4cccs4)nn23)cc1 the results were G9a block inconclusive, HP1b binding inh 1%, BAZ2B inh -23%, L3MBTL1 block -11% and JMJD2A Tudor -25%.
CC1=C(C(=O)Nc2ccc(C)c(C)c2)C2(CCCCCC2)OC1=O was read as G9a block 5%[59 µM], HP1b binding inh 16%, BAZ2B inh -14% and JMJD2A Tudor -6%.
